Activity calls are given as the source filed them. How the source made its calls: active means hit-call score of the fitted dose curve at least 0.9, where 1 is the maximum; inactive means score below 0.9.
Read-out: Matrix Metallopeptidase 1 (MMP1), MMP1 (gene 4312)
Test: BSK_BE3C_MMP1: BioMAP Diversity Plus: BE3C Assay for Matrix Metallopeptidase 1 (MMP1) Biomarker Activity (AID 2283024)
Conditions: primary human bronchial epithelial cells; actives raise or lower the signal
Procedure: BSK_BE3C is a cell-based, multiplexed-readout assay that uses bronchial epithelial cell, a human lung primary cell, with measurements taken at 24 hours after chemical dosing in a 96-well plate.BSK_BE3C_MMP1 is an assay component measured in the BSK_BE3C assay. It measures MMP-1 antibody related to regulation of gene expression using ELISA technology.Data from the assay component BSK_BE3C_MMP1 was analyzed into 1 assay endpoint. This assay endpoint, BSK_BE3C_MMP1, was analyzed with bidirectional fitting relative to DMSO as the negative control and baseline of activity. Using a type of binding reporter, gain or loss-of-signal activity can be used to understand changes in the signaling as they relate to the gene MMP1. Furthermore, this assay endpoint can be referred to as a primary readout, because this assay has produced multiple assay endpoints where this one serves a signaling function. To generalize the intended target to other relatable targets, this assay endpoint is annotated to the protease intended target family, where the subfamily is matrix metalloproteinase.
The levels of cell surface (or secreted, indicated by the prefix "s") biomarker endpoints were measured by ELISA. Overt cytotoxicity to cells in confluent adherent cultures (all systems other than the BT system) was assessed by measuring total protein levels using sulforhodamine B (SRB) staining in parallel cultures at the time of biomarker measurements, indicated as SRB endpoints. For proliferation assays for adherent cell types, individual cell types are cultured at sub-confluence and relative cell numbers quantified by SRB staining at time points optimized for each system (48 h: 3C and CASM3C systems; 72 h: BT and HDF3CGF systems; 96 h: SAg system). SRB was performed by staining cells with 0.1% SRB after fixation with 10% TCA and reading wells at 560 nm.Viability and proliferation of PBMC (T cells) was quantified by Alamar Blue reduction for the SAg and BT systems. For PBMC viability (referred to as PBMC Cytotoxicity within the assay endpoint names), cells were plated (75,000/well in a 96-well plate) and then chemical samples added for 1 h before addition of activators, SEB and TSST-1 (20 ng/mL final concentration each). Cells were incubated for 90 h. Then, Alamar Blue (20 uL/well) (Invitrogen, Cat DAL1100) was added for 6 h, and the plates were read with a fluorescence microplate reader at 546/580 nm (excitation/emission). For PBMC proliferation, cells were plated and activated as above but incubated for only 16 h prior to addition of Alamar Blue. Plates were read after 6 h.

SMILES | AC50 | outcome
CC/C(=C(/CC)c1ccc(O)cc1)c1ccc(O)cc1 | 35.1 µM (active) | –
O=C(O)Cc1cc(I)c(Oc2ccc(O)c(I)c2)c(I)c1 | 6.29 µM (active) | –
CCCCCc1ccc(N)cc1 | – | inactive
Cc1ccc(C(C)C)cc1 | – | inactive
CC(C)(C)c1csc(-c2cc3cc(OCc4ccccc4CC(=O)O)ccc3o2)n1 | 8.45 µM (active) | –
O=c1[nH]sc2ccccc12 | 26 µM (active) | –
CCCCCCCCCCCO | – | inactive
CCN(Cc1cccc(S(=O)(=O)O)c1)c1ccc(C(=C2C=CC(=[N+](CC)Cc3cccc(S(=O)(=O)O)c3)C=C2)c2ccccc2S(=O)(=O)[O-])cc1 | – | inactive
CCCCCCCCN(C)CCCCCCCC | – | inactive
CC[C@@H]1C[C@H](N(Cc2cc(C(F)(F)F)cc(C(F)(F)F)c2)C(C)=O)c2cc(C(F)(F)F)ccc2N1C(=O)OC(C)C | – | inactive
CCCCCCCC[Si](OCC)(OCC)OCC | – | inactive
O=C1c2ccccc2C(=O)N1CCc1noc(-c2ccc(CN3CCCCCC3)s2)n1 | – | inactive
CCOC(=O)O[C@H](C)OC(=O)c1ccc2c(c1)cc(C(=O)NC1CCN(C(C)C)CC1)n2Cc1cc(-c2ccc(Cl)s2)on1 | 13.2 µM (active) | –
NC(=O)c1nc(-c2cccc(-c3cc(F)ccc3OCC(F)(F)C(F)(F)F)c2)n[nH]1 | 36.5 µM (active) | –
c1ccc2ccccc2c1 | – | inactive
CN(C)C(=O)C1(N2CCCCC2)CCN(CC[C@@]2(c3ccc(Cl)c(Cl)c3)CN(C(=O)c3ccccc3)CCO2)CC1 | 29.1 µM (active) | –
O=C1CCC(C2CCCCC2)CC1 | 12.6 µM (active) | –
CC(=O)N1CCN(c2ccc(OC[C@H]3CO[C@](Cn4ccnc4)(c4ccc(Cl)cc4Cl)O3)cc2)CC1 | – | inactive
O=c1c(-c2ccc(O)cc2)coc2cc(O)cc(O)c12 | 15.3 µM (active) | –
Oc1ccc2ccccc2c1 | – | inactive

SMILES | AC50 | outcome
O=C1O[C@H]([C@@H](O)CO)C(O)=C1O | – | inactive
CN1C(=O)N(c2ccccc2Br)Cc2cnc(Nc3ccc4c(c3)OCC(CO)O4)nc21 (stereo not given) | 7.24 µM (active) | –
COc1ccc2cc(S(=O)(=O)N[C@H](CC(=O)N[C@H](Cc3ccc(CN4[C@H](C)CCC[C@@H]4C)cc3)C(=O)N(C)C(C)C)c3ccc4c(c3)OCO4)ccc2c1 | – | inactive
c1ccc2n[nH]nc2c1 | – | inactive
CCCCCCCCCC(=O)O | – | inactive
Cc1cn([C@H]2C[C@H](N=[N+]=[N-])[C@@H](CO)O2)c(=O)[nH]c1=O | – | inactive
CCCC(=O)OCCC(C)C | – | inactive
Cc1cc(F)ccc1-c1cc(N2CC[C@@H](O)[C@H]2CO)ncc1N(C)C(=O)C(C)(C)c1cc(C(F)(F)F)cc(C(F)(F)F)c1 | 14.5 µM (active) | –
Clc1cc(Cl)c2c(c1)N=C1CCCCCN1C2 | – | inactive
CC(O)CC(C)(C)O (stereo not given) | – | inactive
CCCCCCCCOc1ccc(C(=O)c2ccccc2)c(O)c1 | – | inactive
CCCCCCCCCCCC[N+](C)(C)C | 18 µM (active) | –
Cc1ncc(CO)c(CO)c1O | – | inactive
c1ccc(C[n+]2cccc3ccccc32)cc1 | – | inactive
COc1cccc([C@H](O)C2CCN(CCc3ccc(F)cc3)CC2)c1OC | – | inactive
CCN(Cc1cccnc1)C(=O)c1cccc(Cl)c1[C@]1(C)C(=O)N(Cc2ccc(OC)cc2OC)c2ccc(Cl)cc21 | – | inactive
CN(C[C@@H](CC[N+]12CCC(C3CCCCC3)(CC1)CC2)c1ccc(Cl)c(Cl)c1)C(=O)c1cc(C(F)(F)F)cc(C(F)(F)F)c1 | 23.5 µM (active) | –
CCCCCCCCCCCCO | – | inactive
COc1cc(C(=O)NC2CCN(C)CC2)ccc1Nc1ncc2c(n1)N(C1CCCC1)CC(F)(F)C(=O)N2C | 7.76 µM (active) | –
Cc1oc2c(NC(=O)c3c(Cl)cccc3Cl)cccc2c1C(C)(C)O | 14.3 µM (active) | –
